In PubChem BioAssay (NCATS):
“And” between values parts separate entries of the source, which are not always exact repeats. Equal values may be shown once. Inconclusive results are not listed. Unmarked numbers belong to inactive results. The source made the active and inactive calls. The call rests on the fitted dose curve; in most records, active means well fitted curve in the direction sought with a large enough effect; inconclusive means small, poorly fitted or top-dose-only effect, or another doubt; inactive means no such curve, though single readings can be large; an effect the other way counts as inactive or inconclusive.

Columns and labels:
[1] = Drug repurposing screens with cells derived from glioblastoma tumor samples (AID 1345199); conditions: GBM patient neurospheres viability, ATP luminescence, 48 h; further: nearly all actives have a fitted effect of over 40% in size
Method in brief: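 Four patient lines of CD133+ GBM neurospheres were screened at several concentrations; hits were retested in those lines plus three slower-growing GBM lines, using 48-hour treatment and ATP-based viability.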

Tov112D = assay: Primary qHTS to identify gynecologic anti-cancer compounds using libraries of approved drugs and bioactive compounds (AID 1345084); conditions: Gynecologic cancer cell panel viability, ATPlite luminescence, 48 h; series mostly up to 57.5 µM; further: nearly all actives have a fitted effect of over 55% in size
Method in brief: (§1)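 Cells, 1,000 per well, were allowed to settle for 16 h at 37 C before compound addition. Five concentrations were tested for 48 h, and viability was read by ATPlite luminescence after 15 min at room temperature.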

PA-1 = assay: as above; conditions: Gynecologic cancer cell panel viability, ATPlite luminescence, 48 h; series mostly up to 57.5 µM
Method in brief: as §1

[2] = qHTS assay to identify inhibitors of the type 1 interferon - major histocompatibility complex class I in skeletal muscle: Counter screen cell viability and HiBit confirmation (AID 1347412); conditions: iHSKM muscle cells + IFN-b, HiBiT or CellTiter-Glo, 24 h; for activity change, negative = inhibition: at 45.9 µM (top of the series); on all read-outs here: nearly all actives have a fitted effect of over 60% in size
Method in brief: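 CRISPR HLA-B*08:01-HiBit immortalized human myoblasts (C25cl48) stimulated with 4 ng/ml IFN-beta and compounds (12-point 1:3, top 46 uM final) for 24 h at 37 C. Duplicate plates read by HiBit lytic luminescence or CellTiter Glo ATP.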

SKOV3 = assay: Primary qHTS to identify gynecologic anti-cancer compounds using libraries of approved drugs and bioactive compounds (AID 1345084); conditions: Gynecologic cancer cell panel viability, ATPlite luminescence, 48 h; series mostly up to 57.5 µM; further: nearly all actives have a fitted effect of over 55% in size
Method in brief: as §1

Tov-21-G = assay: as above; conditions: Gynecologic cancer cell panel viability, ATPlite luminescence, 48 h; series mostly up to 57.5 µM
Method in brief: as §1

[3] = at 20 µM (top of the series), tumour line C
[4] = at 21.2 µM (top of the series), tumour line B
[5] = at 21.2 µM (top of the series), tumour line D
[6] = at 21.3 µM (top of the series), tumour line A
[7] = at 45.9 µM (top of the series), tumour line B
[8] = at 45.9 µM (top of the series), tumour line D
[9] = at 46 µM (top of the series), tumour line A
[10] = at 46.1 µM (top of the series), tumour line C
On the % scale 0 is the no-effect control and ±100 the full control effect; potency means the concentration at half of the fitted maximal effect.

With `C[C@H]1C[C@@H]2[C@@H]([C@@H](O)C[C@@]3(C)[C@H]2CC[C@]3(O)C(=O)CO)[C@@]2(C)C=CC(=O)C=C12` the activity, negative = cell killing [1, 3] was -10.7%, the activity, negative = cell killing [1, 4] was -18.9% and the activity, negative = cell killing [1, 5] was -26.6%. The activity, negative = cell killing [1, 6] was -9.28%.

For `O=C(CCCCCCC(=O)Nc1ccc([C@H]2O[C@@H](CSc3nc(-c4ccccc4)c(-c4ccccc4)o3)C[C@@H](c3ccc(CO)cc3)O2)cc1)NO`, the Potency (Tov112D) was “inactive”.

`Nc1ccn([C@@H]2CS[C@H](CO)O2)c(=O)n1` showed an activity, negative = cell killing [1, 7] of -9.03%, an activity, negative = cell killing [1, 8] of -12.1% and an activity, negative = cell killing [1, 9] of -14.9%. The activity, negative = cell killing [1, 10] was 6.78%.

With `COc1cccc2nc(-c3cccs3)nc(NN3C(=O)C=C(C)C3=O)c12` the Potency (PA-1) was 1.58 µM (active) and the Potency (Tov112D) was 0.891 µM (active).

In the case of `COc1c(N2C[C@@H]3CCCN[C@H]3C2)c(F)cc2c(=O)c(C(=O)O)cn(C3CC3)c12`, the activity, negative = cell killing [1, 7] is reported as 6.2% and 1.37%, the activity, negative = cell killing [1, 8] is reported as -16.2% and 10% and the activity, negative = cell killing [1, 9] is reported as -18.3%. The activity, negative = cell killing [1, 10] was 4.44% and 2.53%.

Compound `CC[C@@H]1C(=O)N(C)c2cnc(Nc3ccc(C(=O)NC4CCN(C)CC4)cc3OC)nc2N1C1CCCC1` has an activity change, negative = inhibition ([2]; Viability) of -4.51%.

In the case of `Cc1ccc(-c2ncn(-c3ccc(Nc4nccc(-c5cccc(N6CCOCC6)c5)n4)cc3)n2)cn1`, the Potency ([2]; HiBiT) is reported as 2.49 µM (active) and the activity change, negative = inhibition ([2]; Viability) is reported as -8.69%.

In the case of `Cn1cncc1[C@@](N)(c1ccc(Cl)cc1)c1ccc2c(c1)c(-c1cccc(Cl)c1)cc(=O)n2C`, the activity change, negative = inhibition ([2]; HiBiT) is reported as -17.7% and the activity change, negative = inhibition ([2]; Viability) is reported as -17.4%.

`COc1cc(C(C)C)c2c(c1)S(=O)(=O)N(COc1cc(=O)n3cccc(OCCN4CCCCC4)c3n1)C2=O` showed an activity change, negative = inhibition ([2]; Viability) of -20.7%.

For `CC[C@H](CO)Nc1nc(NCc2ccccc2)c2ncn(C(C)C)c2n1`, the Potency ([2]; HiBiT) was 17.6 µM (active) and the activity change, negative = inhibition ([2]; Viability) was -8.22%.

For `C=CC(=O)Nc1cc2c(Nc3ccc(F)c(Cl)c3)ncnc2cc1C#CC(C)(C)N1CCN(C)CC1`, the Potency ([2]; Viability) was 22.2 µM (active).

With `CC(C)C[C@H](NC(=O)CNC(=O)c1cc(Cl)ccc1Cl)B(O)O` the Potency ([2]; HiBiT) was 0.557 µM (active).

With `COc1ccc(F)c(F)c1C(=O)c1cnc(NC2CCN(S(C)(=O)=O)CC2)nc1N` the Potency (PA-1) was 2.51 µM (active) and the Potency (Tov112D) was 7.94 µM (active).

Compound `O=C(O)CO.[NH2-].[NH2-].[Pt+2]` has an activity, negative = cell killing [1, 7] of -16.9%, an activity, negative = cell killing [1, 8] of 26.7% and an activity, negative = cell killing [1, 9] of -24.8%. The activity, negative = cell killing [1, 10] was -11%.

`CN1c2cc(O)c(N=NC(N)=O)cc2CC1S(=O)(=O)O` (stereo not given) gave an activity, negative = cell killing [1, 7] of -14.6%, an activity, negative = cell killing [1, 8] of 7.92% and an activity, negative = cell killing [1, 10] of -16.8%.

With `CS(=O)(=O)N1CCN(Cc2cc3nc(-c4cccc5[nH]ncc45)nc(N4CCOCC4)c3s2)CC1` the Potency (SKOV3) was 2.51 µM (active) and the Potency (Tov112D) was “inactive”.

With `Fc1cc(-c2cccc3ncc(-c4cnn(C5CCNCC5)c4)nc23)cc(F)c1CN1CCOCC1` the Potency (SKOV3) was 12.6 µM (active), the Potency (Tov-21-G) was 11.2 µM (active) and the Potency ([2]; HiBiT) was 19.8 µM (active).

For `Nc1ncnc2c1c(-c1cccc(OCc3ccccc3)c1)cn2C1CC(CN2CCCC2)C1` (stereo not given), the Potency (Tov112D) was “inactive” and the Potency ([2]; HiBiT) was 22.2 µM (active).

Work on `CC(C)(C)c1cc(C(C)(C)C)c(NC(=O)c2c[nH]c3ccccc3c2=O)cc1O` yielded an activity change, negative = inhibition ([2]; HiBiT) of -18% and an activity change, negative = inhibition ([2]; Viability) of -12%.

In the case of `CC(C)(C)c1cnc(CSc2cnc(NC(=O)C3CCNCC3)s2)o1`, the Potency ([2]; HiBiT) is reported as 0.351 µM (active) and the activity change, negative = inhibition ([2]; Viability) is reported as 9.32%.

With `Cc1coc2c1C(=O)C(=O)c1c-2ccc2c1CCCC2(C)C` the Potency (PA-1) was “inactive” and the Potency (Tov112D) was “inactive”.

In the case of `CC(C)c1ccc(Cn2ccc3c4c(N)nc(NC5CC5)nc4ccc32)cc1`, the Potency ([2]; HiBiT) is reported as 17.6 µM (active) and the Potency ([2]; Viability) is reported as 27.9 µM (active).

For `NC1(Cc2ccc(Cl)cc2)CCN(c2ncnc3[nH]ccc23)CC1`, the Potency (PA-1) was “inactive” and the Potency (Tov112D) was “inactive”.

For `Cc1cc(Nc2nc(N[C@@H](C)c3ccc(F)cc3)c(C#N)cc2F)n[nH]1`, the Potency (PA-1) was 7.08 µM (active) and the Potency ([2]; HiBiT) was 2.22 µM (active).

For `O=C(NC1CCNCC1)c1[nH]ncc1NC(=O)c1c(Cl)cccc1Cl`, the Potency ([2]; HiBiT) was 0.442 µM (active) and the activity change, negative = inhibition ([2]; Viability) was 4.1%.

`COc1ccc(CC2c3cc(OC)c(OC)cc3CC[N+]2(C)CCC(=O)OCCCCCOC(=O)CC[N+]2(C)CCc3cc(OC)c(OC)cc3C2Cc2ccc(OC)c(OC)c2)cc1OC` (stereo not given) gave an activity, negative = cell killing [1, 3] of -5.82%, an activity, negative = cell killing [1, 4] of -8.61% and an activity, negative = cell killing [1, 5] of -8.93%. The activity, negative = cell killing [1, 6] was -14%.

With `CC(C)(C)NC(=O)[C@H]1CN(Cc2cccnc2)CCN1C[C@@H](O)C[C@@H](Cc1ccccc1)C(=O)N[C@H]1c2ccccc2C[C@H]1O` the activity, negative = cell killing [1, 10] was 35.7% and the Potency ([1]; tumour line A) was 17.8 µM (active).

In the case of `Cc1cc(Nc2cc(CN3CCOCC3)c3nc(C)c(Cc4ccc(Cl)cc4F)n3n2)n[nH]1`, the Potency (PA-1) is reported as “inactive”, the Potency (Tov112D) is reported as “inactive” and the Potency ([2]; HiBiT) is reported as 3.52 µM (active).

For `O=c1[nH]nc(Sc2ncc([N+](=O)[O-])s2)n1-c1ccc2c(c1)OCCO2`, the Potency ([2]; HiBiT) was 14 µM (active).

With `CC1(C)CCC(c2ccc(Cl)cc2)=C(CN2CCN(c3ccc(C(=O)NS(=O)(=O)c4ccc(N[C@H](CCN5CCOCC5)CSc5ccccc5)c(S(=O)(=O)C(F)(F)F)c4)cc3)CC2)C1` the Potency (Tov-21-G) was “inactive”.

In the case of `C[C@@]12O[C@@H](C[C@]1(O)CO)n1c3ccccc3c3c4c(c5c6ccccc6n2c5c31)CNC4=O`, the Potency ([2]; HiBiT) is reported as 0.701 µM (active) and the activity change, negative = inhibition ([2]; Viability) is reported as -0.759%.

With `CN(c1ncccc1CNc1nc(Nc2ccc3c(c2)CC(=O)N3)ncc1C(F)(F)F)S(C)(=O)=O` the Potency ([2]; HiBiT) was 4.97 µM (active) and the activity change, negative = inhibition ([2]; Viability) was 13.6%.
